Results reported in PubChem BioAssay AID2284059 (EPA ToxCast).
Activity calls are given as the source filed them. Rule for the calls: active = hit-call score of the fitted dose curve at least 0.9, where 1 is the maximum; inactive = score below 0.9.

target: CYP2E1, CYP2E1 (gene 1571) (UniProt P05181); assay: ERF_FR_ADME_hCYP2E1: Eurofins (ERF) CYP450-related Enzyme Activity (ADME) Assay for CYP2E1
Description: ERF_FR_ADME_hCYP2E1 is a biochemical, single-readout assay that uses extracted gene-proteins in a cell-free assay. Measurements were taken 0.16 hour after chemical dosing in a 96-well plate. See CYP2E1 inhibition (recombinant, EC substrate).ERF_FR_ADME_hCYP2E1 is an assay component calculated from the ERF_FR_ADME_hCYP2E1 assay. It is designed to measure enzyme activity using a type of enzyme reporter as detected by peak area response of 6-hydroxychlorzoxazone with HPLC-MS/MS technology.Data from the assay component ERF_FR_ADME_hCYP2E1 was analyzed at the assay endpoint, ERF_FR_ADME_hCYP2E1, in the positive analysis fitting direction relative to acetonitrile as the negative control and baseline of activity. Using a type of enzyme reporter, loss-of-signal activity can be used to understand changes in enzymatic activity as they relate to gene CYP2E1. To generalize the intended target to other relatable targets, this assay endpoint is annotated to the cyp intended target family, where the subfamily is steroidogenesis-related.
Assay is performed using 20 uM chlorzoxazone, cells are pre-incubated for 5 minutes, and then 10 minutes incubation with NADPH at 37C.

Chain of CYP2E1, CYP2E1 (gene 1571) (P05181 whole entry, looked up): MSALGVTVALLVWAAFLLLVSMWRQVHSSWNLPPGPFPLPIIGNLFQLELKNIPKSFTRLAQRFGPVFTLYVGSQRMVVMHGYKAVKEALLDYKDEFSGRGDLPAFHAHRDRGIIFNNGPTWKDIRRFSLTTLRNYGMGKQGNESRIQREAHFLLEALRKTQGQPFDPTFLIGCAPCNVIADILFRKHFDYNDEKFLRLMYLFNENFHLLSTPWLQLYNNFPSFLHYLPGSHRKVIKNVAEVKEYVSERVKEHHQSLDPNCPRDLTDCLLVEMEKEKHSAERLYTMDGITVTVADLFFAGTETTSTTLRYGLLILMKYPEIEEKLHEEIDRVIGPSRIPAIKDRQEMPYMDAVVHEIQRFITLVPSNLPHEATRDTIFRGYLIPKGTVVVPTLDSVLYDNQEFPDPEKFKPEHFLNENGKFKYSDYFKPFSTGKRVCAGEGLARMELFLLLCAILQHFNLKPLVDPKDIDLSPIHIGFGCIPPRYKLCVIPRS

AC50, active:
O=C(/C=C/c1ccc(O)cc1)CC(=O)/C=C/c1ccc(O)cc1 1150 nM
COc1cc(/C=C/C(=O)CC(=O)/C=C/c2ccc(O)c(OC)c2)ccc1O 1080 nM
COc1cc(CCC(=O)CC(=O)CCc2ccc(O)c(OC)c2)ccc1O 1240 nM
